Structures are written as SMILES. The whole screen tested about 360,000 compounds, of which about 510 (0.14%) were called active. The full list was thinned out, with actives kept by preference. A number with no mark means an inactive call.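 How the source made its calls: active means mean normalized replicate activity at least 40 and at least half of replicates scoring 40 or more; inconclusive means only one of the two criteria met; inactive means mean below 40 and under half of replicates reaching 40.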

DNA repair and recombination protein RAD54-like (Homo sapiens), sequence (Q92698 whole entry, looked up): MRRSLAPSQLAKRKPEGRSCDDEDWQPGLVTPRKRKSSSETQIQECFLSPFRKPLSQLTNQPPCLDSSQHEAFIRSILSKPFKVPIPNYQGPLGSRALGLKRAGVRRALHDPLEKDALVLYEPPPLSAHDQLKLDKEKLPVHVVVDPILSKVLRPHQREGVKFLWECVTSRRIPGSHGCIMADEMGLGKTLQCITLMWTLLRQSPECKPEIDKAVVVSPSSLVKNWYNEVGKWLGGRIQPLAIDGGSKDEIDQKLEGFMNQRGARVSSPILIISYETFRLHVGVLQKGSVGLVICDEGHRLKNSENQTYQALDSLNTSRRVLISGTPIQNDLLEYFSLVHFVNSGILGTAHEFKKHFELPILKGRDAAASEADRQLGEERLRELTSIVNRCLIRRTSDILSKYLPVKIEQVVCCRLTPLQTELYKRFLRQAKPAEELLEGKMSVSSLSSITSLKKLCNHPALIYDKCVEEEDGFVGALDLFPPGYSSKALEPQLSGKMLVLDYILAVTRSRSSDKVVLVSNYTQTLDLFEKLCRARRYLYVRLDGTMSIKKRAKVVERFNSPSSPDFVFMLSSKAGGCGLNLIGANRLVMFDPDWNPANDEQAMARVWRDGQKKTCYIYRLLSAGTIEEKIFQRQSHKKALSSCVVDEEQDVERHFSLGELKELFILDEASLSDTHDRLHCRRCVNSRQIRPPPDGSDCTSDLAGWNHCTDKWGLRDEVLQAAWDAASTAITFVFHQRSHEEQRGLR

This assay has as its target DNA repair and recombination protein RAD54-like (Homo sapiens) (UniProt Q92698). As to the kind of experiment: RAD54 Holliday junction migration blockers – biochemical, fluorescence, single point, primary screen (AID 602329).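 Further: 0% = median of neutral control wells and 100% = median of positive control wells; inhibitors cause a drop in the FAM fluorescence signal.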 Particulars: RAD54 Holliday junction branch migration, FAM/BHQ fluorescence; at 10.4 µM; stronger effect = higher value.
The term inhibition denotes the change of the read-out against control, counted positive when it falls. In the case of `CNC[C@H]1OCCCC[C@@H](C)Oc2ccc(NC(=O)c3ccccc3)cc2C(=O)N([C@@H](C)CO)C[C@H]1C`, the inhibition is 6.8%. With `CN1CCN(CCCNC(=O)c2cc3c(=O)oc4ccccc4c3s2)CC1`, the inhibition was 55.7% (active).

With `CC(C)NC(=O)Nc1ccc2c(c1)C(=O)N([C@@H](C)CO)C[C@@H](C)[C@H](CN(C)Cc1ccc(-c3ccccc3)cc1)O2`, the inhibition is 20.7%. Turning to `C[C@@H]1CN([C@H](C)CO)C(=O)c2cccc(NS(=O)(=O)c3ccc(Cl)cc3)c2O[C@@H]1CN(C)Cc1ccc(Cl)c(Cl)c1`, the inhibition was -2.03%. On to `C[C@H]1CN([C@@H](C)CO)S(=O)(=O)c2ccc(-c3cccnc3)cc2O[C@H]1CN(C)C(=O)C1CCCCC1`, for which the inhibition was 0.93%. Take `O=C(C[C@@H]1C=C[C@@H](NC(=O)Nc2cccc(F)c2)[C@H](CO)O1)NCC1CCCCC1`: the inhibition was -1.32%. Consider `O=C(NCCCN1CCOCC1)c1cnn2c(-c3ccccc3)cc(-c3ccccc3)nc12`, for which the inhibition was 58.3% (active). As for `COc1ccc(CN(C)C[C@@H]2Oc3ccc(NC(=O)Nc4ccc(OC)cc4)cc3C(=O)N([C@H](C)CO)C[C@H]2C)cc1`, the figure is 67.3% (active); as for `CN1c2ccc(-c3ccc(F)cc3)cc2[C@@H]2[C@@H](CCN2S(=O)(=O)c2ccc(F)cc2)[C@@H]1CO`, -1.5%. Consider `CO[C@H]1CC[C@H]2CCOc3c(C#N)cccc3C(=O)N(C)CC3(CCCCC3)CC(=O)N(C)C[C@@H]1O2`, for which the inhibition was -12.8%. The value for `CC(=O)N1[C@@H]2Cn3c(ccc(C4=CCCC4)c3=O)[C@H]1[C@@H](C(=O)NC1CCC1)[C@@H]2CO` was 7.46%. As for `Cc1cccc2c1-c1sc(C(=O)NCCCN3CCc4ccccc4C3)cc1CO2`, the figure is 22%. Regarding `C[C@@H]1CN([C@@H](C)CO)C(=O)c2cc(NC(=O)CCN3CCOCC3)ccc2O[C@@H]1CN(C)S(=O)(=O)c1ccccc1`, the inhibition was 5.08%. The value for `C[C@H](CO)N1C[C@H](C)[C@@H](CN(C)S(=O)(=O)c2ccc(Cl)cc2)Oc2ccc(NS(=O)(=O)c3cn(C)cn3)cc2C1=O` was -4.21%. The value for `COc1ccccc1NC(=O)N1[C@H](C#N)[C@H](c2ccccc2)[C@H]1CO` was 10.5%.

For `C[C@@H]1CN([C@@H](C)CO)C(=O)c2cc(NC(=O)Nc3ccc(C(F)(F)F)cc3)ccc2O[C@@H](C)CCCCO[C@H]1CN(C)C(=O)CCCN(C)C`, the inhibition was 25%.

Consider `C[C@@H]1CN([C@@H](C)CO)S(=O)(=O)c2ccc(-c3ccccc3F)cc2O[C@H]1CN(C)Cc1cncnc1`, for which the inhibition is -6.21%.

Consider `CC(=O)N1[C@H](CO)[C@@H](c2ccccc2)[C@@H]1CN(CC(C)C)C(=O)c1ccccn1`, for which the inhibition was -0.684%. On to `COc1cccc(NC(=O)N2C[C@@H](O)COC[C@@H]3O[C@@H](CC(=O)NC4CCC4)CC[C@H]32)c1`, for which the inhibition was -4.41%. As for `Cc1ccc2nc3c(cc(C(=O)NCCc4ccccc4)c(=N)n3CC3CCCO3)c(=O)n2c1` (stereo unspecified), the figure is 12.1%; as for `CCCNC(=O)N(C)C[C@H]1Oc2ncc(-c3ccc(C(=O)N(C)C)cc3)cc2C(=O)N([C@@H](C)CO)C[C@@H]1C`, -0.543%. As for `CC(=O)N(C)C[C@@H]1Oc2ncc(-c3ccccc3F)cc2C(=O)N([C@H](C)CO)C[C@@H]1C`, the figure is -1.78%; as for `O=C1c2ccccc2C(=O)c2c1cccc2N1CCN(CCO)CC1`, 84.2% (active). The value for `CCCC#Cc1ccc([C@@H]2[C@H](CO)N3CCCCN(S(=O)(=O)c4ccccc4F)C[C@@H]23)cc1` was 6.77%; that for `C#CCOCCOCCOCCNc1nc(N2CCN(C(=O)[C@H](CO)n3cc([C@@H](N)C(C)C)nn3)CC2)nc(N2CCN(C(=O)[C@H](CCC(=O)O)n3cc([C@@H](N)[C@H](C)CC)nn3)CC2)n1` was -7.97%. Consider `CN1c2ccc(C#Cc3cccnc3)cc2[C@@H]2[C@@H](CCN2S(=O)(=O)c2ccccc2)[C@H]1CO`, for which the inhibition was -8.94%. As to `CCNC(=O)C[C@@H]1CC[C@@H]2[C@@H](COc3ccc(NC(=O)c4cccc(C(F)(F)F)c4)cc3C(=O)N2C)O1`, the inhibition was 7.26%. As for `Cc1nc2ccccc2c2oc(C(=O)NCCCN3CCC(C)CC3)cc12`, the figure is 55.2% (active); as for `COc1cccc2sc3cc(NCC[C@@H]4CCCN4C)ccc3c(=O)c12`, 94% (active). As for `C[C@@H]1CN([C@H](C)CO)C(=O)c2cc(NC(=O)CCCN(C)C)ccc2O[C@H]1CN(C)S(=O)(=O)c1ccc(Cl)cc1`, the figure is 3.22%.

On to `O=C(N[C@H]1CC[C@@H](CCNS(=O)(=O)c2cccc(Cl)c2)O[C@@H]1CO)c1ccncc1`, for which the inhibition is -2.66%.

Take `Cc1ccc(S(=O)(=O)N(C)C[C@H]2OCCCC[C@H](C)Oc3ccc(NS(=O)(=O)c4c(C)noc4C)cc3C(=O)N([C@H](C)CO)C[C@@H]2C)cc1`: the inhibition is 3.91%. Take `CO[C@H]1CN(C)C(=O)c2cc(NC(=O)C3CC3)ccc2OC[C@H](C)N(CC2CCCC2)C[C@@H]1C`: the inhibition is -8.31%. In the case of `COc1ccc(-c2ccc3c(c2)[C@H]2[C@H](CCN2C(=O)c2ccc4c(c2)OCO4)[C@@H](CO)N3)cc1`, the inhibition was -2.22%. As for `CCCNC(=O)C[C@@H]1CC[C@@H]2[C@H](COc3ccc(NC(=O)c4cc(F)cc(F)c4)cc3C(=O)N2C)O1`, the figure is 1.51%; as for `CO[C@@H]1CN(C)C(=O)c2ccc(NC(=O)C3CCCC3)cc2OC[C@H](C)NC[C@@H]1C`, 4.25%.

For the compound `O=C1CCN(CCCc2ccccc2)CCN1CCO`, the inhibition is -1.44%. Consider `CC(OC(=O)c1ccc(S(=O)(=O)N2CCOCC2)cc1)c1ccccc1` (stereo unspecified), for which the inhibition is 0.166%.

On to `O=C(C[C@@H]1C=C[C@@H](NC(=O)c2cccnc2)[C@H](CO)O1)NCCN1CCCCC1`, for which the inhibition was 0.617%.

For the compound `COc1ccc(NC(=O)Nc2ccc3c(c2)CC(=O)N([C@@H](C)CO)C[C@H](C)[C@@H](CN(C)CC2CCCCC2)O3)cc1`, the inhibition is 3.95%. The value for `Cc1ccc(S(=O)(=O)c2cc3c(=O)n4cccc(C)c4nc3n(CCc3ccccc3)c2=N)cc1C` was 0.033%; that for `C[N+](C)(CCCCCC[N+](C)(C)CCCN1C(=O)c2cccc3cccc(c23)C1=O)CCCN1C(=O)c2cccc3cccc(c23)C1=O` was 115% (active); that for `C[C@H]1CN([C@@H](C)CO)C(=O)c2cc(NC(=O)C3CC3)ccc2O[C@@H]1CN(C)S(=O)(=O)c1cn(C)cn1` was -0.446%. The value for `CO[C@@H]1CN(C)C(=O)c2cc(NC(=O)C3CCOCC3)ccc2OC[C@@H](C)NC[C@@H]1C` was 8.52%; that for `Cc1cccn2c(=O)c3cc(C#N)c(=O)n(CCCN4CCOCC4)c3nc12` was 56.4% (active); that for `CO[C@H]1CN(C)C(=O)c2ccc(NC(=O)C3CCOCC3)cc2OC[C@H](C)NC[C@H]1C` was -0.243%. As for `Cc1noc(C)c1NC(=O)Nc1cccc2c1O[C@@H](CN(C)Cc1ccc(C(F)(F)F)cc1)[C@@H](C)CN([C@@H](C)CO)C2=O`, the figure is 3.12%; as for `O=S(=O)(c1ccc(F)cc1)N1CC[C@@H]2[C@@H](CO)Nc3ccc(-c4ccccc4F)cc3[C@@H]21`, 7.93%. In the case of `COc1ccccc1-c1ccc2n(c1=O)C[C@H]1[C@H](CO)[C@@H](C(=O)N[C@@H](C)c3ccccc3)[C@@H]2N1C`, the inhibition was -1.98%. As for `C[C@@H]1CN([C@@H](C)CO)C(=O)c2cc(-c3ccc(C#N)cc3)cnc2O[C@H]1CN(C)C(=O)CN(C)C`, the figure is 5.52%; as for `O=C(Nc1ccc(F)cc1)N1CCCCN2[C@H](CO)[C@H](c3ccc(-c4ccncc4)cc3)[C@@H]2C1`, -8.07%; as for `CN1c2ccc(C3=CCCCC3)cc2[C@@H]2[C@@H](CCN2C(=O)Nc2cc(F)ccc2F)[C@@H]1CO`, 7.43%.

`O=c1oc2c(CN3CCCCC3)c(O)ccc2c2c1CCCCC2`: the inhibition was 3.11%.

For `Cc1noc(C)c1NC(=O)Nc1ccc2c(c1)C(=O)N([C@H](C)CO)C[C@@H](C)[C@@H](CN(C)C(=O)NC(C)C)O2`, the inhibition is 8.07%. As for `COc1ccc(S(=O)(=O)N(C)C[C@@H]2OCCCC[C@@H](C)Oc3ccc(NC(=O)CCCN(C)C)cc3C(=O)N([C@@H](C)CO)C[C@@H]2C)cc1`, the figure is -3.63%; as for `C[C@@H](NC(=O)C[C@H]1CC[C@H](NS(=O)(=O)c2cccc(F)c2)[C@H](CO)O1)c1ccccc1`, 0.335%. As for `CO[C@@H](CN(C)C(=O)c1ccc2c(c1)OCO2)[C@@H](C)CN([C@H](C)CO)S(=O)(=O)c1ccccc1`, the inhibition was 2.31%. As for `CCCN(C)C[C@H]1Oc2cc(-c3ccc(C)cc3)ccc2S(=O)(=O)N([C@H](C)CO)C[C@H]1C`, the figure is -15%; as for `COc1ccc(CCNC(=O)c2ccc3c(c2)NC(=O)C(N2CCOCC2)S3)cc1OC` (stereo unspecified), -1.36%. The value for `Cc1cc(C(=O)Nc2cccc3c2O[C@@H](CN(C)C(=O)Nc2ccc4c(c2)OCO4)[C@H](C)CN([C@@H](C)CO)C3=O)n(C)n1` was 14.9%; that for `C[C@@H]1CN([C@@H](C)CO)C(=O)Cc2cc(NC(=O)Nc3ccc(C(F)(F)F)cc3)ccc2O[C@H]1CN(C)C(=O)Nc1ccc(F)cc1` was 0.667%; that for `CC1CCN(CCCn2c(SCC(=O)NC3CCCC3)nc3ccccc3c2=O)CC1` was -8.12%.

`C[C@H](CO)N1C[C@H](C)[C@H](CN(C)C(=O)Nc2ccccc2)Oc2c(NC(=O)Nc3ccc(C(F)(F)F)cc3)cccc2C1=O`: the inhibition is 0.373%. The value for `C[C@H](CO)N1C[C@H](C)[C@H](CN(C)S(=O)(=O)c2cccs2)Oc2c(NS(=O)(=O)c3ccc(Cl)cc3)cccc2C1=O` was 3.72%; that for `CO[C@@H]1CN(C)C(=O)c2cc(NC(=O)C3CCCC3)ccc2OC[C@@H](C)N(Cc2ccc(F)cc2)C[C@H]1C` was -4.74%. As to `Cc1ccc(-n2c(=O)c(C#N)cc3c(=O)n4ccccc4nc32)cc1C`, the inhibition is -1.05%.
